Inhibition data for 93 compounds are collected here from PubChem BioAssay AID2315 (National Center for Advancing Translational Sciences (NCATS), 2010).

Molecules are shown by their SMILES. The campaign covered roughly 290,000 compounds. About 27,000 (9.3%) were called active. The full list was thinned out, with actives kept by preference. Unmarked numbers belong to inactive results. Cut-off read from the data, not from the text of the source: active = inhibition mostly above about 28% (no sharp cut-off); inactive = mostly below about 43%.

The assay is described as follows: A qHTS for Small Molecule Inhibitors of Shiga Toxin. Note: 0% is about no effect. To be noted: Vero cells, Shiga toxin protein synthesis inhibition reporter; at 38.7 µM, hits give high values. Background: In qHTS, concentration-response curves come from the screen itself.
The inhibition is the drop in the measured response relative to a control, in per cent. Regarding `O=C(CSc1nnc2c(n1)[nH]c1ccccc12)NC1CCCCC1`, the inhibition was -11%.
On to `COc1ccc2[nH]c3nc(SCC(=O)NC4CC4)nnc3c2c1`, for which the inhibition was -7.63%.
The figure for `O=C(CC1N=C2c3ccccc3N=C(SCc3ccccc3Cl)N2C1=O)NCc1ccco1` (stereo not drawn) is 38.1% (active).
On to `O=C(OCC(=O)N1CCN(C(=O)c2ccco2)CC1)c1cccc(O)c1`, for which the inhibition is 18.4%.
The figure for `CC1CCN(C2=NC(=O)/C(=C/c3ccc(O)cc3)S2)CC1` is 38.6%; for `CC1(C)Cc2cccc(OCC(=O)NCc3ccccc3)c2O1` it is 21.1%.
The figure for `CCCn1c(CCNc2nc(-c3ccc(OC)cc3)cs2)nc2ccccc21` is 20.9%.
The value for `Cc1ccc(-c2nc(COC(=O)c3c(C)noc3C)cs2)cc1` was 104% (active); that for `COc1ccccc1OCC(=O)Nc1c2c(nn1-c1ccc(F)cc1)CS(=O)(=O)C2` was -5.46%; that for `O=C(NC(=S)Nc1ccc(NC(=O)c2cccs2)cc1)c1ccc([N+](=O)[O-])cc1` was 36.1%.
On to `c1ccc(-n2ncc(-c3nn[nH]n3)n2)cc1`, for which the inhibition is -22.5%.
The value for `CSc1nc2ccc(NC(=O)c3c(F)cccc3F)cc2s1` was 90.3% (active); that for `COc1cccc(NS(=O)(=O)c2ccc(-c3coc(C)n3)cc2)c1` was -7.18%.
The figure for `O=C(CN1CCN(c2ccc(Cl)cc2)CC1)c1ccccc1` is 12.6%; for `O=C(CNC(=O)C1COc2ccccc2O1)N/N=C/c1cc(Br)c(O)c(Br)c1` (stereo not drawn) it is -3.37%.
The figure for `Brc1ccc(CSc2ccc(-c3ccco3)nn2)cc1` is 99.8% (active); for `O=C(Cn1c(NCCO)nc2ccccc21)c1ccc(Cl)cc1Cl` it is -8.74%; for `N/C(=N\OC(=O)CCc1ccccc1)c1cccnc1` it is 55.1% (active).
With `Cc1ccc(S(=O)(=O)NCC(=O)N2CCN(c3ccccn3)CC2)cc1`, the inhibition is -5.02%.
The value for `COc1ccc(N2CCN(C(=S)Nc3ccc(S(N)(=O)=O)cc3)CC2)cc1` was -17.7%; that for `O=C(Nc1ccc2c(c1)OCO2)c1ccc(N2C(=O)c3ccccc3C2=O)cc1` was 17.3%.
As to `CN1C(=O)c2ccc(C(=O)Nc3ccc(Br)cn3)cc2C1=O`, the inhibition was -3.25%.
Turning to `COc1ccc(-c2cn3ccc(C)cc3n2)cc1`, the inhibition was -17.1%.
The figure for `CC(OC(=O)c1ccc2noc(-c3ccccc3)c2c1)C(N)=O` (stereo not drawn) is 1.23%; for `CN(C)S(=O)(=O)N1CCC(Oc2cccc(C(=O)NCCCC3CCCC3)c2)CC1` it is 56.6% (active).
The figure for `CCCCn1c(N)c(N(CC)C(=O)c2ccccc2C(F)(F)F)c(=O)[nH]c1=O` is 3.43%.
The figure for `Cc1cccc(C(=O)Nc2ccc(C(=O)N/N=C/c3cccc(C)n3)cc2)c1` is 3.17%; for `CN(c1cccc(NC(=O)Nc2ccc(Cl)cc2)c1)S(C)(=O)=O` it is 66.3% (active); for `O=C(NC1CCCC1)C1CC(=O)N(c2ccc(F)cc2)C1` (stereo not drawn) it is -11.9%.
As for `O=C(O)c1ccc(NC(=O)c2ccc(COc3ccc(Cl)cc3)o2)cc1`, the inhibition was -8.9%.
In the case of `Cc1ccccc1-c1nc(C#N)c(NCc2ccco2)o1`, the inhibition is 71.9%.
Regarding `COCCCNC(=O)Cn1cc(C(=O)C2CC2)c2ccccc21`, the inhibition was -8.71%.
As to `COc1ccc2c(c1OC)C(=O)OC2c1c(O)nc(SC)n(-c2ccccc2)c1=O` (stereo not drawn), the inhibition was -8.28%.
The figure for `O=C(CCc1ccc(S(=O)(=O)NC2CCCCC2)cc1)NCc1ccccc1` is -10%.
The figure for `COc1ccc2c(c1OC)C(=O)OC2Nc1nc(-c2ccccc2)cs1` (stereo not drawn) is 36.9% (active); for `O=Cc1c(NCCCN2CCCC2=O)c2ccccc2[nH]c1=O` it is 7.22%.
As to `O=C(NNC(=S)Nc1ccc(F)cc1)[C@H]1C[C@@H]1c1ccccc1`, the inhibition was -8.83%.
The value for `O=C(Cn1cnc2ccccc21)N/N=C/c1ccco1` was 15.9%; that for `CCC1OC(c2ccc([N+](=O)[O-])cc2)=Nc2ccccc21` (stereo not drawn) was 6.08%; that for `COc1ccc(CCNS(=O)(=O)c2cccc([N+](=O)[O-])c2)cc1` was -8.39%.
The value for `CCC1C(=O)NCCN1C(=O)c1ccc2nc(Cc3ccc(OC)cc3)oc2c1` (stereo not drawn) was 3.17%; that for `C/C(CC(=O)Nc1ccc(N(C)C)cc1)=N\NC(=O)c1ccccc1F` was 121% (active).
The value for `O=C(Cc1ccccc1)Nc1ccc(C(=O)Nc2ccccc2C(=O)O)cc1` was -19.6%.
Take `O=C1N=C(N2CCc3ccccc3C2)S/C1=C\c1ccc(O)cc1`: the inhibition is 33%.
With `COc1cc(NC(=O)CN(C)S(=O)(=O)c2ccc3nc(C)sc3c2)cc(OC)c1`, the inhibition was 15.9%.
The value for `COc1ccc(OC)c(CCNC(=O)CCn2ccc3cc(S(=O)(=O)N4CCCC4)ccc32)c1` was 1.48%; that for `COc1ccc(N=Nc2c(-c3ccc(OC)cc3)[nH]oc2=O)cc1` was -1.4%; that for `CS(=O)(=O)N1CCc2cc(C(=O)Nc3ccccc3Br)ccc21` was 50.7% (active).
The figure for `Cn1c(C(=O)N2CCCC(C(=O)NCc3ccccc3)C2)cc2sccc21` (stereo not drawn) is 18.4%.
The figure for `Cc1sc2ncn(CC(=O)NCCCC(=O)N3CCN(c4ccccc4F)CC3)c(=O)c2c1C` is -6.47%; for `Cc1cc(Cl)ccc1OCCCC(=O)Nc1cccc(-n2cnnn2)c1` it is -13.8%.
As to `CC(C)(C)NC(=O)NC(=O)COC(=O)CCC1CCCCC1`, the inhibition is -9.95%.
The figure for `CCn1c(CC(=O)Nc2ccccc2C)nnc1SCC(=O)NC1=NCCS1` is 2.84%; for `CC[C@]1(c2ccccc2OC)C(=O)N(C(=O)OC)N1C(=O)OC` it is 35.6% (active).
The figure for `Cc1cc(C)n(C(=O)CCNC(=O)c2ccccc2Cl)n1` is -4.34%.
In the case of `Cc1ccc2occ(/C=N/NC(=O)c3ccccc3C)c(=O)c2c1`, the inhibition was 9.81%.
As for `CC(NC(=O)Nc1cccc([N+](=O)[O-])c1)c1ccc2c(c1)OCO2` (stereo not drawn), the inhibition is 6.02%.
The value for `O=S(=O)(c1ccccc1)c1nc(Cc2ccccc2)oc1N1CCOCC1` was -8%; that for `COc1cccc(-n2cc3c(c2-c2ccccc2)c(=O)n(C)c(=O)n3C)c1` was 104% (active).
The value for `CC(=O)N/C(=N/c1nc(C)cc(C)n1)Nc1ccc(F)cc1F` was -13.6%.
In the case of `COc1cccc(N(C(=O)c2snc(C(N)=O)c2N)C(C(=O)NCC2CCCO2)c2c[nH]c3ccccc23)c1` (stereo not drawn), the inhibition was -11.7%.
Turning to `CCc1ccc(NC(=O)Cn2ncn3c(cc4ccccc43)c2=O)cc1`, the inhibition was 5.27%.
Take `O=C(COc1ccccc1)N1CCc2ccccc2C1`: the inhibition was 38.7%.
The value for `NS(=O)(=O)c1cccc(NC(=O)COC(=O)/C=C/c2ccco2)c1` was 26.6%; that for `Cc1ccc(S(=O)(=O)NCc2ccc(C(=O)NC3CCC(C)CC3)cc2)cc1` (stereo not drawn) was -2.09%.
The figure for `Nc1ccccc1C(=O)NC1CCCCNC1=O` (stereo not drawn) is 2.5%; for `CC(C)[C@@H]1COC(c2cccc(C3=N[C@H](C(C)C)CO3)c2)=N1` it is 46.5% (active).
The value for `NNC(=O)CSc1nnc(-c2ccccc2)n1-c1ccccc1` was -7.44%; that for `COc1ccc(C/C(C)=N/NC(=O)c2cc(C)oc2C)cc1` was 39.4% (active); that for `CCc1cccc(CC)c1NC(=S)Nc1ccc2cn[nH]c2c1` was -6.34%.
Consider `Cn1cccc1/C=N/NC(=O)CNc1cccc2ccccc12`, for which the inhibition is 6.61%.
The value for `CC(C)(C)C1CCC(=NNC(=O)c2ccc(Br)o2)CC1` (stereo not drawn) was 50.9% (active); that for `C/C(N)=C(/C#N)C(=O)COC(=O)C1=NN(c2ccccc2)C(=O)CC1` was -13.8%.
The figure for `O=C(NC1CC1)C(Cc1ccccc1)NS(=O)(=O)c1ccccc1F` (stereo not drawn) is -4.61%.
The figure for `NC(=O)Cc1ccc2c(c1)[nH]c1ccccc12` is 11.9%.
With `O=C(Nc1ccc(-c2csc(Nc3cccc(C(F)(F)F)c3)n2)cc1)c1cccc(C(F)(F)F)c1`, the inhibition is -5.94%.
The value for `COc1cccc(CNC(=O)Cn2c(=O)oc3cc(S(=O)(=O)N4CCCCC4)ccc32)c1` was -6.29%; that for `COc1ccccc1CNS(=O)(=O)c1ccc(C)cc1` was 11.5%.
The figure for `CCOC(=O)c1cc(=O)c2ccc(OCc3ccccc3)cc2o1` is -1.81%; for `C/C(=N/Nc1nc(-c2ccccc2)c(CC(=O)O)s1)c1ccccc1` it is 68.4% (active).
The figure for `COc1cccc(CNC(=O)CN(C)S(=O)(=O)c2ccc3c(c2)c(=O)n(C)c(=O)n3C)c1` is 18.4%.
As for `COc1ccc(C2=NS(=O)(=O)N(C)C(C(=O)N3CCCCC3)=C2)cc1`, the inhibition was -2.94%.
The value for `CCCc1nc(NCc2ccc3c(c2)OCO3)c2nnn(Cc3ccccc3Cl)c2n1` was 7.73%.
In the case of `O=C(OCc1ccc([N+](=O)[O-])cc1)C1CC(=O)N(Cc2ccccc2Cl)C1` (stereo not drawn), the inhibition was -0.893%.
The value for `COc1ccc(OC)c(S(=O)(=O)N(C)CC(=O)N2CCN(c3ccccc3)CC2)c1` was -6.69%; that for `C/C(=N\NC(=O)C1(C)CC1(Br)Br)c1ccc(C)cc1C` (stereo not drawn) was -7.42%; that for `CCS(=O)(=O)n1nc(-c2ccc(OC)cc2)nc1SC` was 63.1%.
The figure for `Cc1ccc(S(=O)(=O)N/N=C(\c2ccccc2)C2CC2)cc1` is -3.31%; for `O=S(=O)(c1ccc(Br)cc1)c1nc(-c2ccccc2)oc1N1CCOCC1` it is -6.09%.
The value for `Cc1ccc(C)c(OCc2cc(C(=O)N3CCN(c4cnccn4)CC3)no2)c1` was -3.53%; that for `CCOC(=O)c1sc(=NC(=O)c2ccc(Br)cc2)n(C)c1C` was -5.35%; that for `Cc1ccc(C(=O)NNC(=O)OC(C)(C)C)c(Cl)c1` was 90.5% (active).
Turning to `O=C(c1cc(S(=O)(=O)N2CCOCC2)ccc1Cl)N1CCOCC1`, the inhibition is -6.61%.
